Test results published in the supplement of paper PMC3334620.
In all, about 33,000 sequences were measured (“E-score (-0.5 to 0.5)”: median about -0.016, highest 2% from about 0.31 on). The list comes from a sample in which the highest values are over-represented; it also holds similar and randomly drawn sequences.

Target: Cst6 (UniProt P40535)
Test: PBM E-score (8-mer binding enrichment) (E-score (-0.5 to 0.5)); higher = stronger / more preferred TF binding
Details: protein concentration: 200 nM; construct: GST-DNA-binding domain
How it was run: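 Yeast transcription factors carrying a GST tag, as full-length proteins or DNA-binding domains, were produced by PURExpress in vitro transcription/translation. About 100-200 nM protein was applied to universal all-10-mer Agilent arrays, double-stranded by primer extension on fresh or once-stripped slides. Bound protein was detected with fluorescent anti-GST, and scans were normalised with masliner. The Universal PBM Analysis Suite gave each ungapped eight-base word, pooled with its reverse complement, an E-score, a modified Wilcoxon-Mann-Whitney statistic.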

UniProt P40535, sequence (P40535 whole entry): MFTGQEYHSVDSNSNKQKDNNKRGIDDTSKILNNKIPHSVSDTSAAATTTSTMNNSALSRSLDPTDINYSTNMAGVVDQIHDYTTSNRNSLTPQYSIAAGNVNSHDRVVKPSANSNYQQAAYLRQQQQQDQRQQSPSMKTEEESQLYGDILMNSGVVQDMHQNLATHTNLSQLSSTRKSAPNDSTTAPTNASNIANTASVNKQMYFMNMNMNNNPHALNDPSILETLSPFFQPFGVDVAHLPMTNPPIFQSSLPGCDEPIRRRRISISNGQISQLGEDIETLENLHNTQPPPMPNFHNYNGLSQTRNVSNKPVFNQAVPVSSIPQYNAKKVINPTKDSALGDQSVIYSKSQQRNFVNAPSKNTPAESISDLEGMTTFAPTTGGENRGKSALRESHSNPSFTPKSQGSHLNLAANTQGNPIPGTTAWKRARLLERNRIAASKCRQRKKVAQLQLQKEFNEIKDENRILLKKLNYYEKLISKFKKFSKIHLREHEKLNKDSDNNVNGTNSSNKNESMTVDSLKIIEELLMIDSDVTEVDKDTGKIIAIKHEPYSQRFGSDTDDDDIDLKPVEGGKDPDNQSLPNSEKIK

| Sequence | PBM E-score |
| --- | --- |
| CTATGACA | 0.264 |
| AACATAAT | 0.246 |
| CCGCGCGC | 0.151 |
| AACAGAAC | 0.032 |
| ATCACTCA | 0.138 |
| TGCGTCAA | 0.318 |
| ATCGCTGG | -0.217 |
| GGTGACCA | -0.0455 |
| CTTCGAAG | -0.21 |
| ATTCTGCC | 0.124 |
| TATTAATA | 0.0736 |
| ATGATTAG | 0.158 |
| ATGTCGTG | 0.0262 |
| TCGTCACA | 0.368 |
| CTGTCGCA | -0.146 |
| GCAATGAC | 0.3 |
| GTCTGGGA | -0.281 |
| AGAGGTAA | -0.119 |
| GAAAGCGC | -0.00012 |
| GATAATTA | 0.322 |
| ATGTGGGC | -0.068 |
| ATGATATG | 0.269 |
| TCATGTCA | 0.382 |
| AATGACGT | 0.495 |
| ACAAAAAC | 0.104 |

| Sequence | PBM E-score |
| --- | --- |
| CATGTCAA | 0.161 |
| ATCATGCA | 0.109 |
| CGCAGTAG | -0.101 |
| CATATAAG | 0.146 |
| ACTATGTC | 0.0789 |
| GCGCCGAA | 0.132 |
| ACGCGGCA | 0.28 |
| CTTGATGA | 0.24 |
| ACGCCGCT | 0.233 |
| TGACCTCA | 0.45 |
| ATTGAAAA | 0.31 |
| TCAATCGA | 0.249 |
| GCGCGCGA | 0.0433 |
| CGGGCGAC | -0.319 |
| ACGATGAC | 0.387 |
| CCGCAGGA | -0.234 |
| AGAGAAAC | 0.0803 |
| AAAAGTGA | 0.306 |
| GAGTATGA | 0.169 |
| CACCCTCA | -0.212 |
| GGACGTAA | 0.279 |
| ACGGCATG | 0.126 |
| CAATAGGA | -0.0291 |
| ATGACTCA | 0.309 |
| CGTACGCC | 0.111 |

| Sequence | PBM E-score |
| --- | --- |
| CTATATAC | 0.338 |
| AGCGTCAC | 0.332 |
| CTGACCTC | 0.0456 |
| GATTAAAA | 0.242 |
| GACATTGA | 0.096 |
| GTAGATGA | 0.181 |
| CTAATGGA | -0.085 |
| AAATATCA | 0.139 |
| AAATGACG | 0.466 |
| ATGACCTC | 0.349 |
| CCGTGACC | -0.145 |
| GTACGTAC | 0.0996 |
| CTTATGAA | 0.052 |
| AAAAATAT | 0.309 |
| GCGGCACA | 0.176 |
| AATAAACG | 0.157 |
| GTGACGGA | 0.352 |
| CATGATGC | 0.28 |
| AACGCACG | 0.179 |
| AATAAGAG | 0.055 |
| CCGGCGCC | 0.14 |
| GTAGCCGA | -0.191 |
| GACGATGA | 0.301 |
| TACATCAA | 0.283 |
| ATGACGGA | 0.417 |

| Sequence | PBM E-score |
| --- | --- |
| AGAAAAGA | 0.112 |
| AGTAATAG | 0.211 |
| TAAGAACA | 0.312 |
| CCACGTCG | -0.196 |
| AGACGTCA | 0.484 |
| ACGGCATC | 0.375 |
| CCACCCGA | -0.0893 |
| CATGACGA | 0.438 |
| AGACATCC | -0.211 |
| CATAGTTC | 0.0666 |
| ATTACGGG | 0.00617 |
| ATTACATA | 0.396 |
| TCGTATAA | 0.145 |
| AACTCTGT | 0.0458 |
| AATGAAAG | 0.168 |
| CATTTAGA | 0.136 |
| CATTTGTC | 0.0906 |
| AAACTAGT | 0.062 |
| CCGCCGTC | 0.206 |
| ATTACGAG | 0.235 |
| AAGGGACA | -0.141 |
| CCATTACA | 0.225 |
| CGATGACG | 0.48 |
| CTCATGCA | 0.00428 |
| ACTGACGC | 0.243 |

| Sequence | PBM E-score |
| --- | --- |
| CTGCGTCA | 0.428 |
| AGTGCGGC | 0.173 |
| CAGTCATC | -0.0341 |
| TCATTACA | 0.368 |
| CATTGAGG | -0.0774 |
| GTACCAGA | -0.199 |
| CACGTGCG | -0.038 |
| AGGCTGCG | -0.225 |
| CATCATAG | 0.326 |
| AGCGTCAA | 0.269 |
| CCAAAGCC | -0.0189 |
| CATCGCCA | 0.0609 |
| CCCGCGGC | 0.109 |
| TACCTAAA | 0.14 |
| CACGTCTG | 0.0582 |
| GCGCGTTA | 0.0245 |
| CAAACCCC | -0.178 |
| CGCCGTGC | 0.344 |
| AGGTCATA | 0.168 |
| TGAACCAA | 0.184 |
| ATTCCGCG | 0.129 |
| CGTTATGA | 0.0852 |
| AAAAAAAA | 0.317 |
| ACGCCCGT | -0.0034 |
| GCGACTAA | 0.0201 |

| Sequence | PBM E-score |
| --- | --- |
| TGATGTAA | 0.488 |
| CGACAAAA | 0.163 |
| AGGCGAAT | 0.0491 |
| CTCATCAC | 0.146 |
| AGATGACG | 0.473 |
| CGGACGCA | -0.0966 |
| TGACAACA | 0.346 |
| ACGCGTCC | -0.129 |
| GTGATGCA | 0.383 |
| CTACGGCA | 0.283 |
| ACCCCCCC | -0.357 |
| CTACGCAA | 0.119 |
| CATTCCAG | -0.0492 |
| AACGCGGC | 0.261 |
| CAACTTCG | 0.0207 |
| AATCGTCT | 0.11 |
| ATTTGTGG | 0.0944 |
| AGTCATAG | 0.0637 |
| AAAATTAC | 0.257 |
| GTACGTTA | 0.124 |
| AATTATCG | 0.316 |
| CCTTCTCG | -0.264 |
| ATGTATGA | 0.336 |
| AGACGTCG | -0.103 |
| AGCATGCA | -0.103 |

| Sequence | PBM E-score |
| --- | --- |
| AGATATCA | 0.198 |
| AACCGTCA | 0.174 |
| GGTGGAGA | -0.338 |
| GAGACCCC | -0.279 |
| TAATAAAA | 0.316 |
| CAATGATG | 0.391 |
| CTACTCCC | -0.156 |
| AAGATGTA | 0.169 |
| ATATTACC | 0.248 |
| AGGACGTA | -0.126 |
| ATTGAGCG | -0.0477 |
| GAGGATTA | -0.125 |
| CATCGTAG | 0.00214 |
| AGTTGACA | 0.191 |
| TATACCGA | 0.00086 |
| CGGCGCCG | 0.384 |
| CCGTCAGG | -0.107 |
| CTCTACGC | -0.109 |
| GCGACGCA | 0.0151 |
| CCGGCGTA | -0.134 |
| AATTGTTG | 0.0795 |
| ATATGATA | 0.296 |
| CCCGTATA | -0.0644 |
| CCTGGATC | -0.334 |
